# Measured values: the supplement of paper PMC10037445
# Values joined by “and” are separate entries in the source; they are usually repeats but may differ in a detail not shown here. Equal values may be shown once. ± gives the standard deviation of the averaged measurements. In all, about 2,900 compounds were measured (“IRF Lucia reporter activity, fold change vs agonist alone”: median about 0.9, highest 2% from about 2.8 on). Only a selection was taken, and the highest values are over-represented in it overall.
# Columns and labels:
# RAW-Dual [1] = experiment: IRF Lucia reporter activity, fold change vs agonist alone; cytotoxicity flag (confluency mask): not cytotoxic; higher = enhanced IRF activity
# In short: (§1)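 Supernatant from RAW-Dual macrophages was read after 20 hours for IRF by QuantiLuc luminescence and for NF-κB by QuantiBlue absorbance at 620 nm. The cells (50,000 cells/well in DMEM, 384-well plates, 37 °C, 5% CO2) had received 50 nL of library stock by pin tool and, 1 h later, a PRR agonist. Reporter activity is expressed relative to agonist-alone wells as fold change, and wells were flagged cytotoxic if IncuCyte confluency was under 70% of agonist controls in both mask sets.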
# RAW-Dual [2] = experiment: IRF Lucia reporter activity, fold change vs agonist alone; higher = enhanced IRF activity; conditions: library stock concentration (final ~1000-fold dilution): 10 mM, agonist: MPLA (TLR4) […]
# In short: as §1
# RAW-Dual [3] = experiment: IRF Lucia reporter activity, fold change vs agonist alone; cytotoxicity flag (confluency mask): cytotoxic (confluency <70% of control); higher = enhanced IRF activity
# In short: as §1
# [4] = agonist: 3'3'-cGAMP (STING) 10 ug/mL
# [5] = cytotoxicity flag (confluency mask): not cytotoxic
# [6] = cytotoxicity flag (confluency mask): cytotoxic (confluency <70% of control)
smiles,measurement,setting,value
O=c1cc(-c2ccccc2)oc2cc(OC3OC(CO)C(O)C(O)C3O)c(O)c(O)c12 (stereo not drawn) (library stock concentration (final ~1000-fold dilution): 10 mM),IRF Lucia reporter activity,RAW-Dual [1]; [4],0.862
same,IRF Lucia reporter activity,RAW-Dual [1]; agonist: LPS (TLR4) 0.1 ug/mL,0.849
CC(Nc1ncnc2[nH]cnc12)c1cc2cccc(Cl)c2c(=O)n1-c1ccccc1 (stereo not drawn),IRF Lucia reporter activity,RAW-Dual [2]; [5],1.42
CC(Nc1ncnc(N)c1C#N)c1cc2cccc(-c3ccc(=O)n(C)c3)c2c(=O)n1C(C)C (stereo not drawn) (library stock concentration (final ~1000-fold dilution): 10 mM),IRF Lucia reporter activity,RAW-Dual [1]; [4],1.14
same,IRF Lucia reporter activity,RAW-Dual [1]; agonist: LPS (TLR4) 0.1 ug/mL,8.45
CC(Nc1ncnc2[nH]cnc12)c1cc2cccc(Cl)c2c(=O)n1-c1ccccc1 (stereo not drawn) (library stock concentration (final ~1000-fold dilution): 10 mM),IRF Lucia reporter activity,RAW-Dual [1]; [4],0.659
same,IRF Lucia reporter activity,RAW-Dual [1]; agonist: LPS (TLR4) 0.1 ug/mL,0.799
CC(Nc1ncnc(N)c1C#N)c1cc2cccc(-c3ccc(=O)n(C)c3)c2c(=O)n1C(C)C (stereo not drawn),IRF Lucia reporter activity,RAW-Dual [2]; [5],7.07
CC(NC(=O)c1c(N)nn2cccnc12)c1cc2cccc(C#Cc3cnn(C)c3)c2c(=O)n1-c1ccccc1 (stereo not drawn) (library stock concentration (final ~1000-fold dilution): 10 mM),IRF Lucia reporter activity,RAW-Dual [1]; [4],0.813
same,IRF Lucia reporter activity,RAW-Dual [1]; agonist: LPS (TLR4) 0.1 ug/mL,1.14
Cl.Fc1ccc(C2CCNCC2COc2ccc3c(c2)OCO3)cc1 (stereo not drawn),IRF Lucia reporter activity,RAW-Dual [2]; [5],1.35
Cl.Fc1ccc(C2CCNCC2COc2ccc3c(c2)OCO3)cc1 (stereo not drawn) (library stock concentration (final ~1000-fold dilution): 10 mM),IRF Lucia reporter activity,RAW-Dual [1]; [4],0.928
same,IRF Lucia reporter activity,RAW-Dual [1]; agonist: LPS (TLR4) 0.1 ug/mL,1.02
OCC1=CC(O)C2C=COC(OC3OC(CO)C(O)C(O)C3O)C12 (stereo not drawn),IRF Lucia reporter activity,RAW-Dual [2]; [5],1.01
OCC1=CC(O)C2C=COC(OC3OC(CO)C(O)C(O)C3O)C12 (stereo not drawn) (library stock concentration (final ~1000-fold dilution): 10 mM),IRF Lucia reporter activity,RAW-Dual [1]; [4],1.05
same,IRF Lucia reporter activity,RAW-Dual [1]; agonist: LPS (TLR4) 0.1 ug/mL,1.37
OCc1c[nH]c2ccccc12 (library stock concentration (final ~1000-fold dilution): 10 mM),IRF Lucia reporter activity,RAW-Dual [1]; [4],0.803 and 0.565
same,IRF Lucia reporter activity,RAW-Dual [1]; agonist: LPS (TLR4) 0.1 ug/mL,0.839 and 0.758
c1ccc2c(CCNc3ccc(Nc4ccncc4)cc3)c[nH]c2c1 (library stock concentration (final ~1000-fold dilution): 10 mM),IRF Lucia reporter activity,RAW-Dual [1]; [4],0.706
same,IRF Lucia reporter activity,RAW-Dual [1]; agonist: LPS (TLR4) 0.1 ug/mL,0.612
O=C(O)CCc1c[nH]c2ccccc12 (library stock concentration (final ~1000-fold dilution): 10 mM),IRF Lucia reporter activity,RAW-Dual [1]; [4],0.921
same,IRF Lucia reporter activity,RAW-Dual [1]; agonist: LPS (TLR4) 0.1 ug/mL,1.18
OCc1c[nH]c2ccccc12,IRF Lucia reporter activity,RAW-Dual [2]; [5],1.07 ± 0.022
c1ccc2c(CCNc3ccc(Nc4ccncc4)cc3)c[nH]c2c1,IRF Lucia reporter activity,RAW-Dual [2]; [5],2.97
CN1CC2c3ccccc3Oc3ccc(Cl)cc3C2C1.O=C(O)/C=C\C(=O)O (stereo not drawn) (library stock concentration (final ~1000-fold dilution): 10 mM),IRF Lucia reporter activity,RAW-Dual [3]; [4],0.746
same,IRF Lucia reporter activity,RAW-Dual [3]; agonist: LPS (TLR4) 0.1 ug/mL,0.716
CN1CC2c3ccccc3Oc3ccc(Cl)cc3C2C1.O=C(O)/C=C\C(=O)O (stereo not drawn),IRF Lucia reporter activity,RAW-Dual [2]; [6],1.95
O=[N+]([O-])c1ccc(Sc2cccc[n+]2[O-])c2nonc12 (library stock concentration (final ~1000-fold dilution): 10 mM),IRF Lucia reporter activity,RAW-Dual [3]; [4],0.262
same,IRF Lucia reporter activity,RAW-Dual [3]; agonist: LPS (TLR4) 0.1 ug/mL,0.0128
C#CCN(C)CCCOc1ccc(Cl)cc1Cl.Cl (library stock concentration (final ~1000-fold dilution): 10 mM),IRF Lucia reporter activity,RAW-Dual [1]; [4],1.06
same,IRF Lucia reporter activity,RAW-Dual [1]; agonist: LPS (TLR4) 0.1 ug/mL,1.19
C#CCN(C)CCCOc1ccc(Cl)cc1Cl.Cl,IRF Lucia reporter activity,RAW-Dual [2]; [5],1.12
O=C(Nc1ccc([N+](=O)[O-])cc1Cl)c1cc(Cl)ccc1O,IRF Lucia reporter activity,RAW-Dual [2]; [5],0.899
O=C(Nc1cc(C(F)(F)F)cc(C(F)(F)F)c1)c1cc(Cl)ccc1O (library stock concentration (final ~1000-fold dilution): 10 mM),IRF Lucia reporter activity,RAW-Dual [3]; [4],0.03 and 0.0207
same,IRF Lucia reporter activity,RAW-Dual [3]; agonist: LPS (TLR4) 0.1 ug/mL,3.59 and 3.92
CC(ONC(=O)c1cc(C(F)(F)F)cc(C(F)(F)F)c1)C(=O)Nc1ccc(Cl)cc1 (stereo not drawn) (library stock concentration (final ~1000-fold dilution): 10 mM),IRF Lucia reporter activity,RAW-Dual [1]; [4],0.52
same,IRF Lucia reporter activity,RAW-Dual [1]; agonist: LPS (TLR4) 0.1 ug/mL,0.52
O=C(Nc1ccc([N+](=O)[O-])cc1Cl)c1cc(Cl)ccc1O (library stock concentration (final ~1000-fold dilution): 10 mM),IRF Lucia reporter activity,RAW-Dual [1]; [4],0.354
same,IRF Lucia reporter activity,RAW-Dual [1]; agonist: LPS (TLR4) 0.1 ug/mL,2.53
O=C(Nc1cc(C(F)(F)F)ccc1C(F)(F)F)c1cc(Br)ccc1O (library stock concentration (final ~1000-fold dilution): 10 mM),IRF Lucia reporter activity,RAW-Dual [3]; [4],0.0368
same,IRF Lucia reporter activity,RAW-Dual [3]; agonist: LPS (TLR4) 0.1 ug/mL,4.46
CC12C=CC(=O)NC1CCC1C2CCC2(C)C(C(=O)Nc3cc(C(F)(F)F)ccc3C(F)(F)F)CCC12 (stereo not drawn),IRF Lucia reporter activity,RAW-Dual [2]; [5],1.08
O=C(Nc1cc(C(F)(F)F)cc(C(F)(F)F)c1)c1cc(Cl)ccc1O,IRF Lucia reporter activity,RAW-Dual [2]; [6],3.54 ± 1.7
O=C(Nc1cc(C(F)(F)F)ccc1N1CCCCC1)c1ccncc1 (library stock concentration (final ~1000-fold dilution): 10 mM),IRF Lucia reporter activity,RAW-Dual [1]; [4],1.05
same,IRF Lucia reporter activity,RAW-Dual [1]; agonist: LPS (TLR4) 0.1 ug/mL,0.874
CC12C=CC(=O)NC1CCC1C2CCC2(C)C(C(=O)Nc3cc(C(F)(F)F)ccc3C(F)(F)F)CCC12 (stereo not drawn) (library stock concentration (final ~1000-fold dilution): 10 mM),IRF Lucia reporter activity,RAW-Dual [1]; [4],1.22
same,IRF Lucia reporter activity,RAW-Dual [1]; agonist: LPS (TLR4) 0.1 ug/mL,1.38
O=C(Nc1cc(C(F)(F)F)ccc1N1CCCCC1)c1ccncc1,IRF Lucia reporter activity,RAW-Dual [2]; [5],1.18
